Here are results for one sequence from publication PMC7862700, “An all-to-all approach to the identification of sequence-specific readers for epigenetic DNA modifications on cytosine”.

Common to all, as to test: DAPPL (digital affinity profiling via proximity ligation, sequencing); 10 mM Tris-HCl pH 7.5, 50 mM NaCl, 1 mM DTT, 4% glycerol, room temperature, 30 min; GST-TFs on glutathione beads, 16-mer random dsDNA library, 0.1% formaldehyde crosslink after washing; high values mean tight binding
One assay addresses T1, FEV (Homo sapiens, UniProt Q99581 1-238).
T1 sequence: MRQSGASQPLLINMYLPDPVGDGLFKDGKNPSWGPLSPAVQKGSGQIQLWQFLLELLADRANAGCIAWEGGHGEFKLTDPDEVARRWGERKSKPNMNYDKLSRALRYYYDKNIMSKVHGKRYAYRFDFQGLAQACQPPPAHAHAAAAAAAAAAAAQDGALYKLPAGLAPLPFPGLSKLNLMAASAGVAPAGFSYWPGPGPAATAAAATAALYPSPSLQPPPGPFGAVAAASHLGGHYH
The following applies: protein: recombinant; tags: N-terminal GST; dsDNA, one strand shown. The method in brief: (§1)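 Binding signal is each hexamer's read frequency for a factor divided by its frequency in the tag-only sample. The factors were GST-fused human transcription factors from yeast, captured on glutathione beads, DNA-barcoded and pooled with that sample. Pools were incubated with 200 nmole of a random double-stranded 16-mer DNA library in Tris/NaCl/DTT/glycerol buffer at room temperature for 30 min, then washed, crosslinked with 0.1% formaldehyde, proximity-ligated with BsaI/T4 ligase (1 h, 37 °C), PCR-amplified and sequenced on an Illumina NextSeq500.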

The target in the next assay is ETV5 (Homo sapiens, UniProt P41161 1-510). Particulars: protein: recombinant; tags: N-terminal GST; dsDNA, one strand shown. The method in brief: as §1
For the next assay, the target named is HSF1 (Homo sapiens, UniProt Q00613 1-529). The following applies: protein: recombinant; tags: N-terminal GST; chain copies: 3; dsDNA, one strand shown. The method in brief:
as §1

Another assay has as its target T2, SPIC (Homo sapiens, UniProt Q8N5J4 1-248).
T2 sequence: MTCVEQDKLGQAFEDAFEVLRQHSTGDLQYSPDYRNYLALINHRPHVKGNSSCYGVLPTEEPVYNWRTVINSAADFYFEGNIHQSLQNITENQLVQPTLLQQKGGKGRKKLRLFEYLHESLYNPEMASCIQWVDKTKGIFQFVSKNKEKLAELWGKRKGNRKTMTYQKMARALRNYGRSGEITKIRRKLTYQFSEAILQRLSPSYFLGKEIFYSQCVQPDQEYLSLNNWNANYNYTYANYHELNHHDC
Particulars: protein: recombinant; tags: N-terminal GST; dsDNA, one strand shown. A digest of the protocol: as §1

A further assay addresses ELF4 (Homo sapiens, UniProt Q99607 1-663). Particulars: protein: recombinant; tags: N-terminal GST; dsDNA, one strand shown. The method in brief: as §1
In another assay the target is T3, ELK4 (Homo sapiens, UniProt P28324-2 1-405).
T3 sequence: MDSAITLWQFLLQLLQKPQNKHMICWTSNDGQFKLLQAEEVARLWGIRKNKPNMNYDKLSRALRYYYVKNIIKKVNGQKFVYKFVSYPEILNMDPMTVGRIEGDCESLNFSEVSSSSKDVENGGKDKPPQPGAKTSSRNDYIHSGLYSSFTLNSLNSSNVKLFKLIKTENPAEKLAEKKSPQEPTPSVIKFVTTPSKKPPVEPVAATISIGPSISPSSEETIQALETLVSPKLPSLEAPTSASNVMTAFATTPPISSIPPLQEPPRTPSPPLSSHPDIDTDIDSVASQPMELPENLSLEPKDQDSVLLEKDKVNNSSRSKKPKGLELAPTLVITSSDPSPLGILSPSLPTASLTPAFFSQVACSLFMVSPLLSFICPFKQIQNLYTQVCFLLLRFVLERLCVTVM
Particulars: protein: recombinant; tags: N-terminal GST; dsDNA, one strand shown. The method in brief: as §1

In a further assay the target is T4, ETV2 (Homo sapiens, UniProt O00321 1-342).
T4 sequence: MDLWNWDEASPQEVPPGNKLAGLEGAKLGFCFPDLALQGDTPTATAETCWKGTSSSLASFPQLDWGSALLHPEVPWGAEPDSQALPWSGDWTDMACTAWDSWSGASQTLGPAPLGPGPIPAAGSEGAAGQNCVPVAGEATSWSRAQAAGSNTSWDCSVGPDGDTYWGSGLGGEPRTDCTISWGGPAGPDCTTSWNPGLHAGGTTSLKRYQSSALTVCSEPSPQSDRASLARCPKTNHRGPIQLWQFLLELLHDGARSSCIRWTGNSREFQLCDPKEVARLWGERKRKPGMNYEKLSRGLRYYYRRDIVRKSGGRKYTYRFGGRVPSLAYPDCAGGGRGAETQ
Particulars: protein: recombinant; tags: N-terminal GST; dsDNA, one strand shown. A digest of the protocol:
as §1

For a further assay, the target named is T5, ELF3 (Homo sapiens, UniProt P78545 1-371).
T5 sequence: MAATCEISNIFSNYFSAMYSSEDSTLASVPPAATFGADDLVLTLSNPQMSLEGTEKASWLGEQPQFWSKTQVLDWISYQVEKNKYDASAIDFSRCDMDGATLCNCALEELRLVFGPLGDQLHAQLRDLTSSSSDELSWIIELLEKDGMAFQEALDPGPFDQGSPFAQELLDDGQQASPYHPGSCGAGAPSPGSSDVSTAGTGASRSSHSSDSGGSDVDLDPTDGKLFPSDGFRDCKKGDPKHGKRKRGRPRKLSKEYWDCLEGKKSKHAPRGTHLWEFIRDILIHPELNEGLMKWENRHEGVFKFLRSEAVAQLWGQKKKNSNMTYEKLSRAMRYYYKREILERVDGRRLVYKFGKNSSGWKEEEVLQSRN
Particulars: protein: recombinant; tags: N-terminal GST; dsDNA, one strand shown. A digest of the protocol: as §1

The next assay concerns the target CRX (Homo sapiens, UniProt O43186 1-299). The following applies: protein: recombinant; tags: N-terminal GST; dsDNA, one strand shown. A digest of the protocol:
as §1

The next assay concerns the target ETV1 (Homo sapiens, UniProt P50549 1-477). The following applies: protein: recombinant; tags: N-terminal GST; dsDNA, one strand shown. The method in brief:
as §1

A further assay has as its target T6, ERF (Homo sapiens, UniProt P50548 1-548).
T6 sequence: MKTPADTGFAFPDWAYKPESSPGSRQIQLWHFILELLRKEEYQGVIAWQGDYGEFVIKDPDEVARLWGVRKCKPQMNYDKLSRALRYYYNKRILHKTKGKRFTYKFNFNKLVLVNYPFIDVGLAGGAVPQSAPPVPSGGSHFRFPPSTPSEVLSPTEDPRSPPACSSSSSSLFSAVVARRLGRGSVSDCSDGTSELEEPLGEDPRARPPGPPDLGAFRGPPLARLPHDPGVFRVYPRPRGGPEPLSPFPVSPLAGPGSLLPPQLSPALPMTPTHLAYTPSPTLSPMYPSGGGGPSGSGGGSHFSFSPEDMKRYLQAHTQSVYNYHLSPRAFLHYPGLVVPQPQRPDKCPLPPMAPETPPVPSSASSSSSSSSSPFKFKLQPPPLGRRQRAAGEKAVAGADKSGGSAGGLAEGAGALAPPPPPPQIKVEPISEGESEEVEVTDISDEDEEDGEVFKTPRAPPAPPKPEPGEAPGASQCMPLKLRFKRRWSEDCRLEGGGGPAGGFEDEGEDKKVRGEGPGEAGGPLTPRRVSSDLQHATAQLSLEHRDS
The following applies: protein: recombinant; tags: N-terminal GST; dsDNA, one strand shown. A digest of the protocol: as §1

In the next assay the target is T7, ETV3L (Homo sapiens, UniProt Q6ZN32 1-361).
T7 sequence: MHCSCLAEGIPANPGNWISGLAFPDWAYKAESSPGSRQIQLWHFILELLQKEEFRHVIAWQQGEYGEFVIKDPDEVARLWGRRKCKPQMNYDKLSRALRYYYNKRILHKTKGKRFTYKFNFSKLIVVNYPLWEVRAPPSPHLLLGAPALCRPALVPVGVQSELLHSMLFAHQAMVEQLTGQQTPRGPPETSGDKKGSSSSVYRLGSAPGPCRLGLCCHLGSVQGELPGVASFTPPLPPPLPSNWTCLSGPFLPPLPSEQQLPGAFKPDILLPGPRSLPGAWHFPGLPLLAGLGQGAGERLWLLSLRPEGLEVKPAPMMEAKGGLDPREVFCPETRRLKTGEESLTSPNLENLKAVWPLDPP
The following applies: protein: recombinant; tags: N-terminal GST; dsDNA, one strand shown. The method in brief:
as §1

The target in a further assay is T8, ETS2 (Homo sapiens, UniProt P15036 1-469).
T8 sequence: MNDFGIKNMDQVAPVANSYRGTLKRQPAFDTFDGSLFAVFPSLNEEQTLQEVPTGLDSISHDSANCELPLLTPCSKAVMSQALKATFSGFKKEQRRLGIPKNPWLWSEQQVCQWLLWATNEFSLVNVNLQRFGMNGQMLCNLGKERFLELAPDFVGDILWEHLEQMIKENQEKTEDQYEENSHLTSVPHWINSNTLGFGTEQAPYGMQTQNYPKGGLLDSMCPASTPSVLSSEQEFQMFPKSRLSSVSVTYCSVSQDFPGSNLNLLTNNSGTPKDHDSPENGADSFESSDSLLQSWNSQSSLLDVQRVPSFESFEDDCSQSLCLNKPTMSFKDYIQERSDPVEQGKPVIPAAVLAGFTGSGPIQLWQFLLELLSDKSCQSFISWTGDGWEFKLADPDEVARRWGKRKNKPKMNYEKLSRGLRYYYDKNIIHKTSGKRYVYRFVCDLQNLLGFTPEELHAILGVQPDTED
Particulars: protein: recombinant; tags: N-terminal GST; dsDNA, one strand shown. A digest of the protocol:
as §1

In another assay the target is T9, SPDEF (Homo sapiens, UniProt O95238 1-335).
T9 sequence: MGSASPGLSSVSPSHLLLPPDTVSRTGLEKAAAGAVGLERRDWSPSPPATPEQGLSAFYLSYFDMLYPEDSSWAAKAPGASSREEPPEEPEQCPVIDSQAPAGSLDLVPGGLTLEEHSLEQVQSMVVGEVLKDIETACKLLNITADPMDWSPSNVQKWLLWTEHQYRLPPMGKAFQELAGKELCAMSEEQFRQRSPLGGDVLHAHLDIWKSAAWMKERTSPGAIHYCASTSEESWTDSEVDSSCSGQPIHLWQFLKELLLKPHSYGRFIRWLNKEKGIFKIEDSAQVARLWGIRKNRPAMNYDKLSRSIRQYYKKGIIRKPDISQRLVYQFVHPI
Particulars: protein: recombinant; tags: N-terminal GST; dsDNA, one strand shown. The method in brief: as §1

The next assay deals with T10, ETV7 (Homo sapiens, UniProt Q9Y603 1-341).
T10 sequence: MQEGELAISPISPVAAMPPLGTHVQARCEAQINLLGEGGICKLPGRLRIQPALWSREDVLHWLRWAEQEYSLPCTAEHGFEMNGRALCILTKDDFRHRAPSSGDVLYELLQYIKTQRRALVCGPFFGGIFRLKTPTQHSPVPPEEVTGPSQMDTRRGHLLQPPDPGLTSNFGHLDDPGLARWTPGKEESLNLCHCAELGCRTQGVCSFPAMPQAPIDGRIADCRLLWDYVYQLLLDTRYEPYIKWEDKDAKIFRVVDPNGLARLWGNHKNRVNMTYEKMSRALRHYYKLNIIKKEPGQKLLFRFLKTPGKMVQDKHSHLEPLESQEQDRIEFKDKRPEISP
The following applies: protein: recombinant; tags: N-terminal GST; dsDNA, one strand shown. The method in brief:
as §1

The target of another assay is T11, ELF5 (Homo sapiens, UniProt Q9UKW6-2 1-255).
T11 sequence: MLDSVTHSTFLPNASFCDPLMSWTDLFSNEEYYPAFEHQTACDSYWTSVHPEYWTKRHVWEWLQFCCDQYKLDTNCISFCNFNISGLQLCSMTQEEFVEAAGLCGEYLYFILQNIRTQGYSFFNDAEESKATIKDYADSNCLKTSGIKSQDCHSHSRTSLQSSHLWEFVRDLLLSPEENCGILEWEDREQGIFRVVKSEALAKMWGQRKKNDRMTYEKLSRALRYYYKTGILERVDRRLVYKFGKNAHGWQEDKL
The following applies: protein: recombinant; tags: N-terminal GST; dsDNA, one strand shown. A digest of the protocol: as §1

In a further assay the target is T12, ETV3 (Homo sapiens, UniProt P41162-2 1-143).
T12 sequence: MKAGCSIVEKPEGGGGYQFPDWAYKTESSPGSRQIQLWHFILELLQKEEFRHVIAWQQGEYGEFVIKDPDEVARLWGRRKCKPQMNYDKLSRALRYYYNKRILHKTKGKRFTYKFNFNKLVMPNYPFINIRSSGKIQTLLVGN
The following applies: protein: recombinant; tags: N-terminal GST; dsDNA, one strand shown. The method in brief: as §1

The target of a further assay is ETV6 (Homo sapiens, UniProt P41212 1-452). Particulars: protein: recombinant; tags: N-terminal GST; dsDNA, one strand shown. The method in brief:
as §1

Chain of ETV6 (P41212 whole entry): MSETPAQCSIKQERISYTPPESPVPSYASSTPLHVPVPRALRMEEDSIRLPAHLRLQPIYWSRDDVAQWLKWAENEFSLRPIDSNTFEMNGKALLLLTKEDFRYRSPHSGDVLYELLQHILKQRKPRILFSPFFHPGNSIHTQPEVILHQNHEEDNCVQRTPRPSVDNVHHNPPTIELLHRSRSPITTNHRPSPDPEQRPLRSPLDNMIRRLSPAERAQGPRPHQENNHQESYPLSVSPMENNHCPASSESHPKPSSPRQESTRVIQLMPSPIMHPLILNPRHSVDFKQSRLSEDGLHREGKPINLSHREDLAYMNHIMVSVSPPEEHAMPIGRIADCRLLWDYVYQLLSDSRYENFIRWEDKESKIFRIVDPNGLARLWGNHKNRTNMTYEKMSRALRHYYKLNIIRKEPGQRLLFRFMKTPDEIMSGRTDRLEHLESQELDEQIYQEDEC
Chain of HSF1 (Q00613 whole entry): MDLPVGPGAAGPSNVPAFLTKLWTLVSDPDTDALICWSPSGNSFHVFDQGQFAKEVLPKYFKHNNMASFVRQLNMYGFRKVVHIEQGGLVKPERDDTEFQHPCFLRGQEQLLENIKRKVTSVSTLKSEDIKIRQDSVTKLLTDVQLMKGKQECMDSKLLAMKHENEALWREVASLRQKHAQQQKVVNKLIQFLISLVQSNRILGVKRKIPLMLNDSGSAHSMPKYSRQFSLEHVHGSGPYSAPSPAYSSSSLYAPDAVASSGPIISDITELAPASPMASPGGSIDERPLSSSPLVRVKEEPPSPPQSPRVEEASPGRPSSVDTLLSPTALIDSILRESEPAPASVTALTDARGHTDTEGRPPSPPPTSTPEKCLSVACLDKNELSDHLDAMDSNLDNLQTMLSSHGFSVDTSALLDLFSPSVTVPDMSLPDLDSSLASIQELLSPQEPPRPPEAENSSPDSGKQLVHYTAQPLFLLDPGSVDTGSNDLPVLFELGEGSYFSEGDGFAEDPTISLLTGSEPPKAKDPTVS
Chain of CRX (O43186 whole entry): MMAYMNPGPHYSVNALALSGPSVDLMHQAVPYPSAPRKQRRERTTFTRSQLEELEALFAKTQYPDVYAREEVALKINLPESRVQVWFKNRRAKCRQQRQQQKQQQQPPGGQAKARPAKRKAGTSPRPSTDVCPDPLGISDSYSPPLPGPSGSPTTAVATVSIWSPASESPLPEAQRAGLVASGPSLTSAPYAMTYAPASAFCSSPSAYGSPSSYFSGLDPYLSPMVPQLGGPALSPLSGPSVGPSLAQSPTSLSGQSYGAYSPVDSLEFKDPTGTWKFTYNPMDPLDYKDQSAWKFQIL
Chain of ETV5 (P41161 whole entry): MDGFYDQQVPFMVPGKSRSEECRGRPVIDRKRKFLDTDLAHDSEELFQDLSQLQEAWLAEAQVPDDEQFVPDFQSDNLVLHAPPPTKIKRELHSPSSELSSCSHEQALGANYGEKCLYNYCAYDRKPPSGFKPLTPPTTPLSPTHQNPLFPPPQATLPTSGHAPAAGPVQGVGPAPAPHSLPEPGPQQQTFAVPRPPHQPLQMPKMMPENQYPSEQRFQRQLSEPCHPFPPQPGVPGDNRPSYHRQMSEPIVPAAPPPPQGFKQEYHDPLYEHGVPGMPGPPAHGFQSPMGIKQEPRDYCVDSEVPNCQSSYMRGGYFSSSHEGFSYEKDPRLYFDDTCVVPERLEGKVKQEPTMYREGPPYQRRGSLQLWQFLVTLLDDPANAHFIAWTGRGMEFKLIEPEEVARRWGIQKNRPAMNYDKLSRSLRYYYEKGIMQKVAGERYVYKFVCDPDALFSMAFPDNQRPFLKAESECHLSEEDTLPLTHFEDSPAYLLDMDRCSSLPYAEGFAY
Chain of ETV1 (P50549 whole entry): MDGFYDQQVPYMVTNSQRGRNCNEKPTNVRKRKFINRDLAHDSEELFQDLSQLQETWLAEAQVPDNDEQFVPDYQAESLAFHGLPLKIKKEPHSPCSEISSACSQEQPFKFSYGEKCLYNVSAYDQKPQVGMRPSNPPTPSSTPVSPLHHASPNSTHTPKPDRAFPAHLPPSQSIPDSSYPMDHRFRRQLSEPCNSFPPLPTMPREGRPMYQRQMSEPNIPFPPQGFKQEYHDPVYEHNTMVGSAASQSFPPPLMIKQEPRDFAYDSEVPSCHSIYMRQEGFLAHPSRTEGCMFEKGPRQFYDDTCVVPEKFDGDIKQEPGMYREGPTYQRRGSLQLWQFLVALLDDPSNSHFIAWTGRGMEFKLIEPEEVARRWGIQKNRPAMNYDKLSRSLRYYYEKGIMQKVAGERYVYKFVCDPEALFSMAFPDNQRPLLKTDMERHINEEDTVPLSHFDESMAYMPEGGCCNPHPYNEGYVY
Chain of ELF4 (Q99607 whole entry): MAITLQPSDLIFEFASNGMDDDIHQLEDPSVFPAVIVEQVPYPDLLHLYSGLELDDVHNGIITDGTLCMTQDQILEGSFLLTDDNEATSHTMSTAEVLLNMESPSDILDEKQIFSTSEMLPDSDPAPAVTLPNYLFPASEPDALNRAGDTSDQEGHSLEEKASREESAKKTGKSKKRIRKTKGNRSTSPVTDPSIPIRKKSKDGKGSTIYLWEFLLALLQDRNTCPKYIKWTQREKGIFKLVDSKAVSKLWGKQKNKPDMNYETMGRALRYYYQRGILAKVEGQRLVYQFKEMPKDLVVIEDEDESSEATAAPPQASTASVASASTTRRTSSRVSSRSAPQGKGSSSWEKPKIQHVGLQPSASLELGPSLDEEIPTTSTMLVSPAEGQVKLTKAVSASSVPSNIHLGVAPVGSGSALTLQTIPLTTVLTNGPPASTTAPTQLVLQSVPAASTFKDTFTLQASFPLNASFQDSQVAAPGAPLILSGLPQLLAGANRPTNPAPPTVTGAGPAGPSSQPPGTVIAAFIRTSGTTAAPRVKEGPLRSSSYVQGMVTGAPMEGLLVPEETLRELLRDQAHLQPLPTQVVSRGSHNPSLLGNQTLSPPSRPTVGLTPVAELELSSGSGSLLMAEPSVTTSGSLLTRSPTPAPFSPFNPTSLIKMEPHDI

As for CCTCCA, the binding signal with FEV was 1.31 fold enrichment (6-mer frequency, TF over GST control); with ETV5, 1.34 fold enrichment (6-mer frequency, TF over GST control); with HSF1, 1.29 fold enrichment (6-mer frequency, TF over GST control); in the assay with SPIC it was 1.34 fold enrichment (6-mer frequency, TF over GST control); with ELF4 it was 1.38 fold enrichment (6-mer frequency, TF over GST control); in the assay with ELK4, 1.47 fold enrichment (6-mer frequency, TF over GST control). Also, the binding signal in the assay with ETV2 was 1.43 fold enrichment (6-mer frequency, TF over GST control); with ELF3, 1.02 fold enrichment (6-mer frequency, TF over GST control); with CRX it was 1.12 fold enrichment (6-mer frequency, TF over GST control); in the assay with ETV1, 1.36 fold enrichment (6-mer frequency, TF over GST control); with ERF, 1.34 fold enrichment (6-mer frequency, TF over GST control); in the assay with ETV3L, 1.24 fold enrichment (6-mer frequency, TF over GST control). In addition, the binding signal was 1.31 fold enrichment (6-mer frequency, TF over GST control) in the assay with ETS2; 1.34 fold enrichment (6-mer frequency, TF over GST control) with SPDEF; 1.36 fold enrichment (6-mer frequency, TF over GST control) in the assay with ETV7; 1.42 fold enrichment (6-mer frequency, TF over GST control) in the assay with ELF5; 1.24 fold enrichment (6-mer frequency, TF over GST control) with ETV3; 1.29 fold enrichment (6-mer frequency, TF over GST control) in the assay with ETV6.
